Results filed as inconclusive are left out. Unmarked numbers belong to inactive results. Calls of active or inactive are those of the source. The call rests on the fitted dose curve; in most records, active means well fitted inhibition curve with a large enough effect; inconclusive means small, poorly fitted or top-dose-only effect; inactive means flat fitted curve, though single readings scatter.
biological target: Ubiquitin carboxyl-terminal hydrolase 1 (Homo sapiens) (UniProt O94782); test: Inhibitors of USP1/UAF1: Pilot qHTS (AID 504865); settings: purified USP1/UAF1, Ub-rhodamine cleavage fluorescence; series mostly up to 114 µM; activity change, negative = inhibition: at the top concentration;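 further: rhodamine fluorescence freed from ubiquitin-rhodamine substrate followed over time; top concentration of the series differs between compounds; nearly all actives have a fitted effect of over 35% in size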
Description: Deubiquitinating enzymes (DUBs) are a class of enzymes that can cleave isopeptide bond formed between the C-terminal carboxylate of ubiquitin and a lysine side-chain amino group on the target protein. Among them, ubiquitin specific proteases (USPs) constitute the largest DUB family. Human USPs are emerging as promising targets for pharmacological intervention because of their connection to a number of human diseases, including prostate, colon and breast cancer (1, 2), pediatric acute lymphoblastic leukemia (3), and familial cylindromatosis (4). The advantage of inhibiting USPs lies in the potential specificity of therapeutic intervention that can lead to better efficacy and reduce nonspecific side effects.
In a collaboration between the University of Delaware and the NIH Chemical Genomics Center, a high-throughput screen assay was developed to screen for USP1/UAF1 inhibitors. This miniaturized assay has a fluorescent read-out and is used to screen the NIH Molecular Libraries Small Molecule Repository (MLSMR) in order to identify a small molecule that inhibits USP1.
NIH Chemical Genomics Center [NCGC]
NIH Molecular Libraries Probe Centers Network [MLPCN]
Assay Submitter (PI): Zhihao Zhuang, University of Delaware
1. Priolo, C., et al. (2006) The isopeptidase USP2a protects human prostate cancer from apoptosis. Cancer Res 66, 8625-8632
2. Popov, N., et al. (2007) The ubiquitin-specific protease USP28 is required for MYC stability. Nat Cell Biol 9, 765-774
3. De Pitta, C., et al. (2005) A leukemia-enriched cDNA microarray platform identifies new transcripts with relevance to the biology of pediatric acute lymphoblastic leukemia. Haematologica 90, 890-898
4. Kovalenko, A., et al. (2003) The tumour suppressor CYLD negatively regulates NF-kappaB signalling by deubiquitination. Nature 424, 801-805
3 microliters of reagents (buffer in columns 3 and 4 as negative control and 1nM USP1/UAF1 complex in columns 1, 2, and 5-48) are dispensed into Greiner black solid bottom 1536-well assay plates. Compounds are then transferred via Kalypsys pin tool equipped with 1536-pin array (10nl slotted pins, V&P Scientific, San Diego, CA). Following an incubation step of 15 min at room temperature, 1ul of Ub-Rho substrate (150nM final concentration) is added to initiate the reaction. The plates are immediately centrifuged at 1000 rpm for 15 seconds, and subsequently transferred to a ViewLux high-throughput CCD imager (PerkinElmer) wherein kinetic measurements of fluorescence are acquired using 480 nm excitation/540 nm emission filter set (6 reads every 60 seconds, see Table 1). All reagents are diluted in an assay buffer consisting of 50mM HEPES (pH 7.8), 0.5mM EDTA, 0.1 mg/ml BSA, 1mM TCEP, and 0.01% Tween-20.
On the % scale 0 is the no-effect control and ±100 the full control effect.

Sequence of Ubiquitin carboxyl-terminal hydrolase 1 (Homo sapiens) (O94782 whole entry, looked up): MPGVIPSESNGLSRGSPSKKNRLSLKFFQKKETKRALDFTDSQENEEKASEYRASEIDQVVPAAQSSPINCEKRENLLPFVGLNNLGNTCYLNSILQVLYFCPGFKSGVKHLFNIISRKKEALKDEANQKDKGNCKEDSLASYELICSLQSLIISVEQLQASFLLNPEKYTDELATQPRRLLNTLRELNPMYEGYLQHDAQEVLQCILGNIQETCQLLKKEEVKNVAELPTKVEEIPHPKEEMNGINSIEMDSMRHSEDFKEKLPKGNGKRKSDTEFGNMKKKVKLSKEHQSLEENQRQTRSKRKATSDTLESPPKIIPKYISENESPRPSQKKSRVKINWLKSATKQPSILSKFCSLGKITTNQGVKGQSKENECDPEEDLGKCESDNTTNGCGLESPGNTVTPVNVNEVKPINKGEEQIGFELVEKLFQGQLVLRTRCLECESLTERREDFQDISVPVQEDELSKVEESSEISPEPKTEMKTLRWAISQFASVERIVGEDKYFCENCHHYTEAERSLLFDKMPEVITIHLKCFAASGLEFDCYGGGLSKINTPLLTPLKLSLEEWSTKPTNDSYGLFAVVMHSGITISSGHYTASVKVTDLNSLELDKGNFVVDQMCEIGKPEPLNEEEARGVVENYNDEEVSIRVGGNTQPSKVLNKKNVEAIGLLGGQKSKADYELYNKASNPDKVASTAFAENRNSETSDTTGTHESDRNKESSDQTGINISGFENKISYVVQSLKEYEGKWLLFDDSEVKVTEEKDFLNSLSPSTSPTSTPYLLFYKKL

Row | SMILES | activity change, negative = inhibition | Potency
1 | NC(=O)c1ncn([C@@H]2O[C@H](CO)[C@@H](O)[C@H]2O)n1 | -2.22% | –
2 | CCCCOC(=O)c1ccc(O)cc1 | – | inactive
3 | Cc1cc2c(cc1S(N)(=O)=O)S(=O)(=O)CCC2 | 11.9% [at 54.9 µM] | –
4 | Cc1cccc(C)c1NC(=O)CN(CC(=O)O)CC(=O)O | 0.0733% | –
5 | CC(=O)NC(Cc1ccccc1)C(=O)O (stereo not given) | 1.64% | –
6 | OC[C@H]1O[C@@H](O[C@@H]2[C@@H](CO)O[C@](O)(CO)[C@H]2O)[C@H](O)[C@@H](O)[C@H]1O | -1.39% | –
7 | O=C1NC(=O)[C@@]2(CCOc3ccc(F)cc32)N1 | -1.3% | –
8 | CCCCN(CCCC)CCCOC(=O)c1ccc(N)cc1 | 2.49% [at 54.9 µM] | –
9 | O=C(O)c1ccccc1O | – | inactive
10 | OCc1cc(C(O)CNCCCCCCOCCCCc2ccccc2)ccc1O (stereo not given) | -4.33% | –
11 | CCC(=O)Nc1ccc(O)cc1 | -9.34% | –
12 | Nc1ccc(S(=O)(=O)Nc2ccccc2)cc1 | -3.09% | –
13 | CSc1ccc2c(c1)N(CCC1CCCCN1C)c1ccccc1S2 (stereo not given) | -15.9% | –
14 | NCCNCCNCCN | 0.867% | –
15 | CN(C)CC[C@@H](c1ccc(Cl)cc1)c1ccccn1 | – | inactive
16 | CC(C)NC[C@H](O)c1ccc(O)c(O)c1 | – | inactive
17 | CC[C@@]1(c2ccccc2)NC(=O)N(C)C1=O | -8.16% | –
18 | CCN(CC)CCNC(C(=O)OCCC(C)C)c1ccccc1 (stereo not given) | -8.3% | –
19 | CCCOC(=O)c1ccccc1 | -0.277% | –
20 | CCN(CC)CCNC(=O)c1cc(Cl)c(N)cc1OC | – | inactive

Row | SMILES | activity change, negative = inhibition | Potency
21 | O=C(O)c1ccccn1 | 2.76% | –
22 | Cc1cc(CC(=O)O)n(C)c1C(=O)c1ccc(Cl)cc1 | – | inactive
23 | CN(C)CCOC(C)(c1ccccc1)c1ccccn1 (stereo not given) | 0.272% | –
24 | Cn1c(=O)c2c(ncn2CC2OCCO2)n(C)c1=O | -4.14% | –
25 | CC(CN(C)C)CN1c2ccccc2CCc2ccccc21 (stereo not given) | – | inactive
26 | O=C(O)CN1C(=O)c2cccc3cccc(c23)C1=O | -1.81% | –
27 | C[C@H]1O[C@@H](n2cc(F)c(=O)[nH]c2=O)[C@H](O)[C@@H]1O | -5.32% | –
28 | Cc1ncc(COP(=O)(O)O)c(C=O)c1O | -9.6% | –
29 | OCCN1CCN(CCCN2c3ccccc3Sc3ccc(Cl)cc32)CC1 | – | inactive
30 | CN(C)CCCN1c2ccccc2Sc2ccc(Cl)cc21 | -8.82% | –
31 | Cc1cccc(Nc2cc(Cl)nc(SCC(=O)O)n2)c1C | -7.42% | –
32 | OCC(O)CN1CCN(c2ccccc2)CC1 (stereo not given) | -5.77% | –
33 | Cc1c(Cl)cccc1Nc1ccccc1C(=O)O | -13.3% [at 54.9 µM] | –
34 | CC(=O)Nc1ccc(/C=N/NC(N)=S)cc1 | – | inactive
35 | c1ccc2c(CC3=NCCN3)cccc2c1 | – | inactive
36 | C[C@H](N)[C@H](O)c1cccc(O)c1 | -0.841% [at 54.9 µM] | –
37 | C#CCN(C)Cc1ccccc1 | – | inactive
38 | CCCn1cnc2c1c(=O)n(CCCCC(C)=O)c(=O)n2C | – | inactive
39 | NC(=O)N/N=C/c1ccc([N+](=O)[O-])o1 | – | inactive
40 | CN1CCCCC1CCN1c2ccccc2Sc2ccc(S(C)=O)cc21 (stereo not given) | -9.43% | –
